Records with an inconclusive call do not appear. Unmarked numbers belong to inactive results. Activity calls are given as the source filed them. Calls follow the shape of the dose curve; as a rule, active = well fitted activation curve with a large enough effect in the repeat runs; inconclusive = weak or mixed curves; inactive = no such curve, though single readings can be large or run the other way.
Experiment: qHTS assay for small molecules that induce genotoxicity in human embryonic kidney cells expressing luciferase-tagged ATAD5 (AID 651632); also: nearly all actives have a fitted effect of over 15% in size
Conditions: HEK293T ATAD5-luciferase induction, 16 h; series mostly up to 83.3 µM; activation: at the top concentration
Source text: U.S. Tox21 Program National Center for Advancing Translational Sciences [NCATS] NIH Chemical Genomics Center [NCGC] U.S. Environmental Protection Agency [EPA] National Institutes of Environmental Health Sciences [NIEHS] National Toxicology Program [NTP] U.S. Food and Drug Administration [FDA] Tox21 Assay Overview: As cancer cells divide rapidly and during every cell division they need to duplicate their genome by DNA replication. The failure to do so results in the cancer cell death. Based on this concept, many chemotherapeutic agents were developed but have limitations such as low efficacy and severe side effects etc. A new cell based assay was developed to find the compounds that effectively block DNA replication either by directly damaging DNA or by inhibiting other cellular mechanisms. Enhanced Level of Genome Instability Gene 1 (ELG1; human ATAD5) protein levels increase in response to various types of DNA damage. Using a luciferase reporter-gene tagged with ATAD5, a cell-based assay [developed by Kyungjae Myung, NHGRI, NIH] was used to measure the induction of ATAD5 in human embryonic kidney cells (HEK293T). So, increase in luciferase activity can be used to identify the compounds that cause genetic stress.
Tox21 Assay Protocol Summary: For genotoxicity screening, 2,000 cells in 5 uL/well were dispensed into white, solid-bottom 1536-well plates using a Multidrop Combi (Thermo Scientific) dispenser. Following transfer of 23 nL compound or DMSO vehicle by a pin tool, the plates were incubated 16 hr at 37C and 5% CO2. 5 ul Amplite (AAT Bioquest, Inc.) was then added to each plate and following 30 min incubation at room temperature, luciferase activity was quantified on a ViewLux CCD-based plate reader.
% is scaled to controls: 0 for no effect and ±100 for the full control effect.

Compound	activation	Potency
O=C(O)Cc1ccc(Cl)cc1Cl	1.82%	–
C=C(C)C(=O)OCCNC(C)(C)C	-3.79%	–
Cc1cc(NC(=O)C2=C(O)c3ccccc3S(=O)(=O)N2C)no1	-0.507%	–
CC(=O)CCCCn1c(=O)c2c(ncn2C)n(C)c1=O	2.34% [at 39.1 µM]	–
CCCCC(CC)COCCO (stereo not given)	-3.03%	–
Cc1ccc(S(=O)(=O)O)c(C)c1	-1.19%	–
CCCCOCCOC(=O)COc1nc(Cl)c(Cl)cc1Cl	2.64%	–
COc1cc(N)ccc1C	5.27%	–
C=C1CC/C=C(\C)CC[C@@H]2[C@@H]1CC2(C)C	-0.256%	–
O=C(CS(=O)Cc1ccco1)NC/C=C\COc1cc(CN2CCCCC2)ccn1 (stereo not given)	2.91%	–
COC(=O)CCCCCCCC(=O)OC	-3.07%	–
O=C1c2ccccc2C(=O)N1CCl	-0.984%	–
CCCCCCN	-2.59%	–
O=C(/N=N/C(=O)OCc1ccccc1)OCc1ccccc1	2.23%	–
CC(C)C[C@H](NC(=O)CNC(=O)[C@H](Cc1ccc(O)cc1)NC(=O)[C@H](CO)NC(=O)[C@H](Cc1c[nH]c2ccccc12)NC(=O)[C@H](Cc1cnc[nH]1)NC(=O)[C@@H]1CCC(=O)N1)C(=O)N[C@@H](CCCN=C(N)N)C(=O)N1CCC[C@H]1C(=O)NCC(N)=O (stereo in doubt)	6.72%	–
CC(C)(C)OC(=O)c1ccc(O)cc1	3.57%	–
Nc1ccc2cc(S(=O)(=O)O)cc(O)c2c1	0.152%	–
CCCCCCCCSCC	-1.44%	–
COC(=O)[C@@H]1[C@H]2C[C@H]3c4[nH]c5ccccc5c4CCN3C[C@@H]2CC[C@@H]1O	0.221%	–
OCCC(F)(F)C(F)(F)C(F)(F)C(F)(F)C(F)(F)C(F)(F)C(F)(F)C(F)(F)F	-2.54%	–

Compound	activation	Potency
CC(C)CCCC(C)(C)O	-1.46%	–
CC(C(=O)O)c1ccc2c(c1)CC(=O)c1ccccc1S2 (stereo not given)	1.95%	–
CC[C@H](C)C(=O)O[C@H]1C[C@H](O)C=C2C=C[C@H](C)[C@H](CC[C@@H](O)C[C@@H](O)CC(=O)O)[C@H]21	–	inactive
CCOC(=O)CC(=O)c1ccccc1	-3.09%	–
COC(=O)CCc1ccc(OCC(O)CNC(C)C)cc1 (stereo not given)	3.51%	–
O=S(=O)(O)c1ccc2cc(O)c(S(=O)(=O)O)cc2c1	-1.69%	–
CC(S)C(=O)NCC(=O)O (stereo not given)	-1.63%	–
O=C(OCC1(COC(=O)c2cccnc2)CCCC(COC(=O)c2cccnc2)(COC(=O)c2cccnc2)C1O)c1cccnc1	2.27%	–
O=C1c2cccc3c2[C@H](CCC3)CN1[C@@H]1CN2CCC1CC2	0.564%	–
CC(=O)/C=C/C1C(C)=CCC(C)C1(C)C (stereo not given)	1.77%	–
CC(=O)NCCCCCC(=O)O	1.38%	–
CN(CCOc1ccc(NS(C)(=O)=O)cc1)CCc1ccc(NS(C)(=O)=O)cc1	4.06%	–
BrCCCCCBr	1.94% [at 95.3 µM]	–
C=C(C)C1CCC(C)(O)CC1 (stereo not given)	1.56%	–
O=C1O[C@@H]2[C@@H](O)[C@H](O)O[C@@H]2[C@H]1O	–	inactive
CC1=C(C(=O)O)N2C(=O)[C@@H](NC(=O)[C@H](N)c3ccc(O)cc3)[C@H]2SC1	2.63% [at 39.1 µM]	–
CC1(C)S[C@@H]2[C@H](N=CN3CCCCCC3)C(=O)N2[C@H]1C(=O)O	6.76%	–
CCCOC(OCCC)OCCC	0.487%	–
Cc1cccc(C)c1NC(=O)c1ccccc1C(=O)O	0.792%	–
C#CC(C)N(C)C(=O)Nc1ccc(Cl)cc1 (stereo not given)	3.42%	–

Source: PubChem BioAssay (Tox21)
